Most compounds without a hit are left out; they make up all but 0.52% or so of the library.
Epigenetic reg: epigenetic control regulation, reporter derepression; murine LDR cells, GFP reporter derepression, 30 h; Potency, µM (doses to about 53.9 µM), for inactives: top-dose GFP activation, most hits filed as activators; 280,000 tested, 0.2% active; AID 1865; also: % of control where 0% means no effect; nearly all actives have a fitted effect of over 60% in size
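Readout is the number of GFP-expressing murine LDR cells, counted by cytometry following washing. Cells were treated with compound for 30 h at 37 C; the stably integrated CMV-GFP locus is normally silent.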
Vif-APOBEC3G blk: Vif-A3G binding inhibition. HeLa A3G-eYFP + Vif (tagged APOBEC3G with the HIV-1 protein that degrades it), YFP fluorescence, overnight. Q9HC16. Potency, µM (highest dose often 46.1 µM), for the others: at the highest dose activity, negative = active, hits mostly inhibitors. 410,000 tested, 0.076% active. AID 602310; also: % is scaled to controls: 0 for no effect and ±100 for the full control effect; nearly all actives have a fitted effect of over 60% in size
Target sequence (Q9HC16 whole entry, looked up): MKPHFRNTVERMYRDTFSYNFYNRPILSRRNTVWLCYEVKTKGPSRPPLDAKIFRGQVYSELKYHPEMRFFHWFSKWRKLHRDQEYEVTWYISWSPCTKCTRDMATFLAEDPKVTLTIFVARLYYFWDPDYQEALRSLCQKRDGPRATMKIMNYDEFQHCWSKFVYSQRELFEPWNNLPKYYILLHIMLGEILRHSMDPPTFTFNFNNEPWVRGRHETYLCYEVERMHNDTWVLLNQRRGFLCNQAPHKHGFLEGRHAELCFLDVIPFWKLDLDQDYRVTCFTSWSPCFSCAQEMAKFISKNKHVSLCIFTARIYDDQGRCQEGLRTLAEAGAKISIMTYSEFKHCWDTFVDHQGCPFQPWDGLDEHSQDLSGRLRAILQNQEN
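Read-out is eYFP fluorescence (Ex 488/Em 500-530) from Vif-expressing HeLa A3G-eYFP cells; more signal means A3G escaped Vif-mediated degradation. Cells plated overnight, compound pinned in, incubated overnight at 37 deg C.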
Vif-A3F inh: inhibitors of Vif-A3F interaction; 390,000 tested, 0.2% active; Potency, µM (top dose mostly 46.1 µM), for the others: at the top dose activity, negative = active; HeLa A3F-eYFP + Vif (tagged APOBEC3F with the HIV-1 protein that degrades it), YFP fluorescence increase; also: % of control where 0% means no effect; nearly all actives have a fitted effect of over 65% in size
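HeLa cells stably expressing A3F-eYFP plus Vif, plated and incubated overnight at 37 deg C, then exposed to compounds overnight at 37 deg C. Blocked degradation read as raised yellow fluorescence (Ex 488/Em 500-530).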
PINK1 expr mod: changes PINK1 expression; 410,000 tested, 0.2% active; PINK1 immunofluorescence, high-content cytometry, 24 h; Potency, µM (titrated, usually from 76.6 µM), inactives show at the highest dose activation (PINK1 increase), actives largely listed as activators; active = well fitted activation curve with a large enough effect; inconclusive = small, poorly fitted or top-dose-only effect; cell line not stated here; also: % of control where 0% means no effect; nearly all actives have a fitted effect of over 65% in size
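Readout is PINK1 immunofluorescence, quantified alongside mitochondrial, cell and nuclear markers by laser-scanning microplate cytometry. Cells from a stable line were exposed to compound titrations (5 concentrations) for 24 hours, with CCCP controls.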
* hit, by the source's call; ? = inconclusive; nt = no result given; [ ] = dose if it differs, or a comment. Unless noted, calls follow the shape of the dose curve; as a rule, active = well fitted curve in the direction sought with a large enough effect; inconclusive = small, poorly fitted or top-dose-only effect, or another doubt; inactive = no such curve, though single readings can be large; an effect the other way counts as inactive or inconclusive. Potency is read from the fitted curve at half-maximal effect.

SMILES	Epigenetic reg	Vif-APOBEC3G blk	Vif-A3F inh	PINK1 expr mod
COc1ccccc1NS(=O)(=O)c1cc([N+](=O)[O-])ccc1N/N=C/c1sc(N2CCOCC2)nc1-c1ccccc1	2.82µM*	?	?	-0.5%
COc1ccc(O)c(C(=O)c2coc(=N)c(C(=O)Nc3ccc(SC(F)F)cc3)c2)c1	-4.4%	5.4%	12.6µM*	?
CCCCn1c(N)c(N(CC(C)C)C(=O)Cc2ccc(S(=O)(=O)N3CCOCC3)s2)c(=O)[nH]c1=O	nt	?	25.1µM*	13.2%
CCCc1ccc(C(=O)NC(=O)c2ccccc2O)cc1	-1.0%	-4.5%	-0.9%	44.7µM*
CCN1/C(=C\c2ccc3cc(C)ccc3[n+]2CC)Sc2cc(C)c(C)cc21	3.16µM*	14.8%	?	?
CCC(O)CNC(=O)c1cnn(-c2nccc(-c3cc(C)sc3C)n2)c1C1CC1 (stereo not given)	nt	nt	nt	4.8%
COc1ccc(NCc2cc3cc4c(cc3n(CC(=O)Nc3ccc(C)cc3C)c2=O)OCO4)cc1	0.9%	1.0%	-0.7%	-1.0%
Cc1cc(C)c2cc3c(N)c(C(=O)Nc4c(C)[nH]c(=O)[nH]c4=O)sc3nc2c1	0.0%	?	22.4µM*	?
COCCCNc1nc2ccccc2nc1NS(=O)(=O)c1ccc(C)cc1	4.2%	-7.2%	?	1.9%
COc1ccc(NC(=O)c2c(NC(=O)CNCc3ccco3)sc3c2CCC3)cc1	25.1µM*	-6.8%	-3.5%	6.5%
CC(C)N1CCc2c(sc(N)c2C#N)C1	-2.7%	-9.0%	-6.3%	2.82µM*
CCOC(=O)c1c(/N=C/N(C)C)sc(/C=N/Nc2ccccc2)c1-c1ccc(Cl)cc1	11.2µM*	-20.0%	-3.7%	-2.7%
COc1cc(Nc2nc3ccccc3nc2NS(=O)(=O)c2ccc([N+](=O)[O-])cc2)cc(OC)c1OC	nt	-0.5%	-8.3%	-0.4%
Cc1cccc2c(=O)n3c(cc12)-c1[nH]c2ccccc2c1CC3	nt	-25.8%	22.4µM*	?
Cc1cccc(Oc2nc3c(C)cccn3c(=O)c2/C=C(\C#N)c2nc3ccccc3[nH]2)c1	7.08µM*	-3.1%	?	8.1%
COC(=O)Cn1cc(/C=N/NC(=O)c2ccc(C#N)cc2F)c2ccccc21	-1.2%	-0.3%	-1.7%	11.2µM*
O=[N+]([O-])c1ccccc1N/N=C/c1c[nH]c2ccccc12	0.0%	3.9%	-6.8%	0.2%
CCCCN1C(=O)/C(=C2/Sc3ccccc3N2C)S/C1=N\c1ncn[nH]1	2.6%	-9.0%	22.4µM*	8.2%
O=C(NCCc1nnc2n1CCN(CC1CC=CCC1)CC2)c1ccc(F)cc1 (stereo not given)	nt	nt	nt	-0.6%
Cc1ccccc1-c1cc(C(=O)Nc2sc(C(=O)OC(C)C)c(C)c2C#N)c2ccccc2n1	-1.9%	-4.1%	2.2%	12.6µM*
CCCS(=O)(=O)NCc1c(C)ncc2c1CCN(C(=O)c1cccc(Cl)c1F)C2	nt	nt	nt	-0.2%
O=C1c2cccc3c([N+](=O)[O-])c(O)cc(c23)C(=O)N1Nc1ccccc1	3.2%	?	10µM*	3.5%
O=S(=O)(Nc1nc2ccccc2nc1Nc1ccc2c(c1)OCCO2)c1cccs1	0.8%	-16.0%	11.2µM*	-1.0%[38.3 µM]
COc1ccc(CNC(=O)c2sc3nc4c(c(C(F)(F)F)c3c2N)CCC4)cc1OC	-1.0%	1.2%	?	-0.7%
Nc1c(C(=O)c2ccccc2)sc2nsc(SCCN3CCOCC3)c12	?	?	3.55µM*	6.2%
SMILES	Epigenetic reg	Vif-APOBEC3G blk	Vif-A3F inh	PINK1 expr mod
Cc1cc2nc3c(=O)n(C4CCCCC4)c(=O)[nH]c3nc2cc1N	0.9%	8.91µM*	11.2µM*	14.1µM*
CCN1/C(=C/C(C)=C/c2sc3ccccc3[n+]2CC)Sc2ccccc21	-1.3%	13.6%	?	4.8%
COc1ccccc1C1CN(Cc2cccc(O)c2)Cc2ccccc2O1 (stereo not given)	nt	nt	nt	7.1%
Cc1cc(C)nc(-c2cccc3c2OC(CNC(=O)c2ccc(Cn4nc(C)cc4C)cc2)C3)n1 (stereo not given)	nt	nt	nt	0.2%
CC(=O)Nc1sc2c(c1-c1nc3ccccc3s1)CN(C(C)C)CC2	nt	12.6µM*	10µM*	-0.8%
CCN1CCN(c2nc3ccccn3c(=O)c2C=O)CC1	nt	-2.0%	-3.9%	0.7%
N#C/C(=C\c1ccc(-c2ccc(F)cc2F)o1)c1nc2ccccc2[nH]1	7.94µM*	11.2µM*	11.2µM*	22.3%
COc1cc(=O)n2c(c1C(=O)N(C)Cc1nonc1C)CCN(C(=O)c1ccc(C)c(C)c1)CC2	nt	nt	nt	-0.6%
CCCCNc1c(-c2ccc(SC3CCCCC3)cc2)nc2cnccn12	nt	3.16µM*	?	-0.2%
COc1ccc(C(=O)c2sc3nc4c(c(C(F)(F)F)c3c2N)CN(C(C)=O)CC4)cc1OC	4.1%	?	22.4µM*	-2.0%
COc1ccccc1N1CCN(c2nc(CNC(=O)c3ccccc3F)nc3ccccc23)CC1	nt	nt	nt	1.3%
Nc1ncnc2c1ncn2[C@@H]1O[C@H](CNCc2ccc(OCc3ccccc3)cc2)[C@@H](O)[C@H]1O	nt	22.4µM*	-12.8%	-0.2%
Cn1cc(CN2CCOc3ccc(C(O)C4CCCCC4)cc3C2)cn1 (stereo not given)	nt	nt	nt	0.0%
COc1ccc(-c2cn3c(n2)sc2cc(C(=O)NC4CCCCC4)ccc23)cc1	0.0%	-4.3%	6.4%	1.0%
COc1ccc(C(=O)NCCN2Cc3cc(C)ccc3OC(C)C2)c(OC)n1 (stereo not given)	nt	nt	nt	-0.8%
Cc1cc(C)nc(S[C@H]2C[C@@H](C(=O)N3CCN(c4ccccc4F)CC3)N(Cc3ccccc3C(F)(F)F)C2)n1	nt	nt	nt	0.0%
COc1ccc(NC(=O)c2cc([N+](=O)[O-])ccc2O)cc1	3.4%	1.0%	-3.7%	28.2µM*
COc1ccccc1-c1nc2cc(C(=O)NC[C@H]3CCc4ccccc4O3)cc(NC(C)=O)c2n1C	nt	nt	nt	0.6%
CCCCCCN1C=CC(=C/C=C(\C#N)C(=O)OCC)C=C1	10µM*	4.1%	?	12.6µM*
CCOC(=O)c1ccc(NC(=O)CSc2nc(-c3ccc(OC)cc3)cc(C(F)(F)F)c2C#N)cc1	?	?	25.1µM*	2.1%
Cc1cc(=O)[nH]c(SCC(=O)Nc2ccc(F)cc2)c1C#N	-0.2%	-16.2%	0.6%	13.4%
COc1ccc(C(=O)C/C(=C\C(=O)c2ccc(C)cc2)c2ccccc2)cc1	-1.6%	2.2%	-17.6%	25.1µM*
O=C(N/N=C/c1ccc([N+](=O)[O-])o1)c1sc2ccccc2c1Cl	2.2%	?	8.91µM*	13.2%
O=C(NC1CCCCC1)C(c1ccccc1F)N(Cc1ccco1)C(=O)Cn1nnc2ccccc21 (stereo not given)	-0.5%	-8.3%	-15.3%	6.3%
COc1ccc(NC(=O)CSc2ccc3c4c(cccc24)C(=O)c2ccccc2-3)cc1	?	?	11.2µM*	?
SMILES	Epigenetic reg	Vif-APOBEC3G blk	Vif-A3F inh	PINK1 expr mod
CCOC(=O)c1c(C)n(-c2ccccc2)c2ccc(O)cc12	-1.1%	-4.3%	0.2%	4.2%
N#CC(C(=O)NCc1ccccc1)c1nc2ccccc2nc1N1CCCC1 (stereo not given)	?	-0.5%	10µM*	?
CC1(C)CC(=O)C(C2C3=C(CC(C)(C)CC3=O)Oc3c(Br)cc(Br)cc32)=C(O)C1 (stereo not given)	nt	-0.7%	-8.7%	22.4µM*
CO[C@H]1[C@H](NC(=O)c2ccco2)c2ccccc2C12CCN(Cc1cnn(-c3ccccc3)c1)CC2	nt	nt	nt	-0.1%
Cc1ccc(/C=C2/NC(=O)N(Cc3ccccc3)C2=O)s1	25.1µM*	?	22.4µM*	14.1µM*
CC(C)C(=O)NCC1CCC2(CCN(Cc3ccc(-c4cccc(Cl)c4)o3)CC2)O1 (stereo not given)	nt	nt	nt	0.7%
N#Cc1c(-c2ccc(Cl)cc2)n(O)c2ccccc12	nt	-28.3%	-16.6%	35.5µM*

Screens deposited in PubChem BioAssay by National Center for Advancing Translational Sciences (NCATS).
